“And” between values parts separate entries of the source, which are not always exact repeats. Identical values can stand only once. Results filed as inconclusive are left out. The source made the active and inactive calls. The call rests on the fitted dose curve; in most records, active means well fitted curve in the direction sought with a large enough effect; inconclusive means small, poorly fitted or top-dose-only effect, or another doubt; inactive means no such curve, though single readings can be large; an effect the other way counts as inactive or inconclusive.
What was measured:
[1] = molecular target: Cellular tumor antigen p53 (Homo sapiens) (UniProt P04637); experiment: Primary qHTS for small molecule compounds that upregulate eGFP-tagged delta133p53alpha (in N-terminal) cells. (AID 2060322); settings: NCI-H358 eGFP-delta133p53alpha fluorescence, 24 h; activation: active compounds read high;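 further: cells pre-induced with doxycycline then dosed without doxycycline; 0% = DMSO vehicle and 100% = reference activator; nearly all actives have a fitted effect of over 75% in size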
Cellular tumor antigen p53 (Homo sapiens), sequence (P04637 whole entry, looked up): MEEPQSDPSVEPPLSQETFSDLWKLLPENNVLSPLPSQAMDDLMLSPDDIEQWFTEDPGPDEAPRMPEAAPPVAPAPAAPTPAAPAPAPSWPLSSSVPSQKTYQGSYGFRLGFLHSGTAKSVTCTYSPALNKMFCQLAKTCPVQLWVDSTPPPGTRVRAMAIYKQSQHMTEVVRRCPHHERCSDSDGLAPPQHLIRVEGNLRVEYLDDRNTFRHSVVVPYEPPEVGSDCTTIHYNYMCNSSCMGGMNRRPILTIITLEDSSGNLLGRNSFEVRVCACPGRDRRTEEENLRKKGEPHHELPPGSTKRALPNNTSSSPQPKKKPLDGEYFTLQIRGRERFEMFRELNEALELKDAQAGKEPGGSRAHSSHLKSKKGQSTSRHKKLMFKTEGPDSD
How it was run: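 NCI-H358 cells pre-induced 24 h with 10 ng/ml doxycycline for eGFP-delta133p53alpha, plated dox-free and exposed 24 h at 37C to titrated compounds. Fixed, Hoechst-stained; gated GFP peak intensity by laser scanning cytometry, normalized to DMSO (0%) and 57.5 uM 5-azacytidine (100%).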

[2] = molecular target: Aldehyde dehydrogenase, mitochondrial (Homo sapiens) (UniProt P05091); experiment: qHTS for Inhibitors of the Aldehyde Dehydrogenase Family (ALDH2) Primary screen (AID 2061308); settings: ALDH2 enzyme inhibition qHTS, 1536-well; series mostly up to 56 µM;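 further: plate controls were vehicle for no effect and reference inhibitor for full effect; nearly all actives have a fitted effect of over 55% in size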
[3] = molecular target: Retinaldehyde dehydrogenase 3 (Homo sapiens) (UniProt P47895); experiment: qHTS for Inhibitors of the Aldehyde Dehydrogenase Family (ALDH1A3) Primary screen (AID 2061315); settings: ALDH inhibition qHTS; series mostly up to 56 µM;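 further: plate controls were DMSO vehicle for no effect and reference inhibitor for full effect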

O=C(OCCOCCO)c1ccccc1Nc1cccc(C(F)(F)F)c1
inactive: activation [1] -13% and -1.67% | Potency [2] | Potency [3]

CC(=O)C1=C(O)C=C2Oc3c(C(C)=O)c(O)c(C)c(O)c3[C@]2(C)C1=O
inactive: activation [1] -2.68% | Potency [2] | Potency [3]

CC1OC2OC(=O)C3(C)CC4=C(CO)C5=C(CC(=O)C4(C)C(C1=O)C23)C(C)(C)OC(=O)C5 (stereo not given)
inactive: activation [1] -7.63% | Potency [2] | Potency [3]

COc1cc(O)cc(C)c1C(=O)OC1C(CO)OC(OC2C(O)C(O)C(O)C(O)C2O)C(O)C1O (stereo not given)
inactive: activation [1] -29% | Potency [2] | Potency [3]

COC(=O)CC[C@@H](C)C1CCC2C3CCC4C[C@H](OC(C)=O)CCC4(C)C3C[C@H](O)C21C (stereo not given in full)
inactive: activation [1] 3.67% | Potency [2] | Potency [3]

C/C(=C\CCC(C)CCO)C(=O)OC[C@H]1O[C@@H](O[C@@H]2OC=C(C(=O)O)[C@H]3CC[C@](C)(O)[C@@H]23)C(O)[C@@H](O)C1O (stereo not given in full)
inactive: activation [1] -20.5% | Potency [2] | Potency [3]

CC(c1c[nH]c2ccccc12)C(O)C(=O)O (stereo not given)
inactive: activation [1] -11.5% | Potency [2] | Potency [3]

CC1=CCC[C@@H]2[C@](CCc3ccoc3)(C(=O)O)[C@H](C)CC[C@@]12C
inactive: activation [1] -28.2% | Potency [2] | Potency [3]

C=C1C(=O)O[C@@H]2CC(C)=C([C@@H](C)CCCOC(C)=O)[C@@H](O)[C@H]12
inactive: activation [1] 28.6% | Potency [2] | Potency [3]

CC(C)=CCc1cc2c(cc1O)OC[C@H]1c3ccc(O)cc3O[C@@H]21
inactive: activation [1] -3.82% | Potency [2] | Potency [3]
